Measured values as given in PubChem BioAssay (EPA / NIEHS).
Results filed as inconclusive are left out. The source made the active and inactive calls. How the source made its calls, unless noted: active means hit-call score of the fitted dose curve at least 0.9, where 1 is the maximum; inactive means score below 0.9.

Key:
[1] = read-out: E-selectin (Homo sapiens) (UniProt P16581); experiment: BSK_SAg_Eselectin: BioMAP Diversity Plus: SAg Assay for Eselectin Biomarker Activity (AID 2283091); settings: primary human HUVEC with PBMC; actives raise or lower the signal
Outline: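 E-selectin ELISA readout at 24 h post-dosing in human umbilical vein endothelial cell/PBMC co-culture; gain or loss of signal fitted relative to DMSO baseline.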

[2] = read-out: Monokine induced gamma interferon (MIG), CXCL9 (gene 4283); experiment: BSK_SAg_MIG: BioMAP Diversity Plus: SAg Assay for Monokine induced gamma interferon (MIG) Biomarker Activity (AID 2283092); settings: primary human HUVEC with PBMC; actives raise or lower the signal
Outline: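 HUVEC plus human PBMC co-culture, chemicals dosed and MIG (CXCL9) quantified by ELISA at 24 h. Bidirectional curve fitting against DMSO as negative control and baseline, so both gain and loss of signal count as activity.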

[3] = BSK_SAg_PBMCCytotoxicity: PBMC Cytotoxicity Assessment in the BioMAP Diversity Plus: SAg Assay (AID 2283093); settings: primary human HUVEC with PBMC;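 further: PBMC viability measured as Alamar Blue reduction fluorescence at 546/580 nm; fitted both ways against DMSO so a hit may be loss or gain of signal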;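 on AC50: PBMC superantigen activated with SEB plus TSST-1 one hour after compound addition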
Outline: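 Human umbilical vein endothelial cells co-cultured with PBMC; PBMC (75,000/well) pre-treated with compound 1 h, then activated with SEB and TSST-1 (20 ng/mL final each) for 90 h. Alamar Blue added 6 h, fluorescence 546/580 nm; bidirectional fit versus DMSO.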

[4] = read-out: Interleukin-8 (IL8), CXCL8 (gene 3576); experiment: BSK_SAg_IL8: BioMAP Diversity Plus: SAg Assay for Interleukin-8 (IL8) Biomarker Activity (AID 2283094); settings: primary human HUVEC with PBMC; actives raise or lower the signal
Outline: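 ELISA read-out of IL-8 in a primary human vascular co-culture (umbilical vein endothelium plus PBMC), taken 24 h after compound addition. Values derive from bidirectional fits against DMSO negative controls.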

[5] = BSK_SAg_Proliferation: Cell Proliferation Assessment in the BioMAP Diversity Plus: SAg Assay (AID 2283095); settings: primary human HUVEC with PBMC;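 further: relative cell number as total protein by SRB absorbance in sub-confluent culture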
Outline: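 Cells (endothelium plus PBMC, human primary) were dosed with chemical, cultured 96 h, fixed in 10% TCA and stained with 0.1% SRB. Absorbance at 560 nm gave relative protein, fitted bidirectionally relative to DMSO.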

[6] = BSK_SAg_SRB: Viability Assessment in the BioMAP Diversity Plus: SAg Assay (AID 2283096); settings: primary human HUVEC with PBMC;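 further: cells read one day after compound addition; hits may be either gain or loss of signal compared with DMSO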
Outline: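 Endothelial/PBMC primary human co-culture; compound 24 h; fix 10% TCA, stain 0.1% SRB, A560; protein content as cytotoxicity proxy; bidirectional curve fit, DMSO = baseline.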

[7] = biological target: Cytochrome P450 2C19 (Homo sapiens) (UniProt P33261); experiment: NVS_ADME_hCYP2C19: NovaScreen (NVS) CYP450-related Enzyme Activity (ADME) Assay for human CYP2C19 (AID 2283113; active means hit-call score of the fitted dose curve at least 0.9, where 1 is the maximum;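 on AC50: potency for inhibition seen as loss of fluorescent signal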)
Outline: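 Recombinant insect-cell-expressed enzyme, fluorescent substrate, 1 h after chemical addition, fluorescence intensity. Baseline = acetonitrile vehicle; activity scored as signal loss. Primary HTS single concentration 10 uM, duplicate; actives retested in concentration series.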

[8] = biological target: human CYP2C9, CYP2C9 (gene 1559) (UniProt P11712); experiment: NVS_ADME_hCYP2C9: NovaScreen (NVS) CYP450-related Enzyme Activity (ADME) Assay for human CYP2C9 (AID 2283108; active means hit-call score of the fitted dose curve at least 0.9, where 1 is the maximum)
human CYP2C9, CYP2C9 (gene 1559), sequence (P11712 whole entry, looked up): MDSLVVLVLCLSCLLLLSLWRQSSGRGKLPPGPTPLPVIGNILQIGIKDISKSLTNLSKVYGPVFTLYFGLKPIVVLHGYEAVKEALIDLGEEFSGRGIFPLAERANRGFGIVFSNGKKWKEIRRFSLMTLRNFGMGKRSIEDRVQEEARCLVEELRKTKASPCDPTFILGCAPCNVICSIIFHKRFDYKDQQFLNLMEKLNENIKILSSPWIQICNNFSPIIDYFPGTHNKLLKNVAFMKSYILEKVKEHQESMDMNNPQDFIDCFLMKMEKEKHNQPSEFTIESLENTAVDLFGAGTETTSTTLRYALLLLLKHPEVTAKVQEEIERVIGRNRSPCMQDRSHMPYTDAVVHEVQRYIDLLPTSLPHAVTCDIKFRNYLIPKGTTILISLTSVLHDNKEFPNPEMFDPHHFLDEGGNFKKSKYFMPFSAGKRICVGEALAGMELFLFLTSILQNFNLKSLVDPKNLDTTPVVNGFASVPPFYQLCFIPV
Outline: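 Cell-free assay of recombinant human CYP2C9 produced in Sf9 cells, with enzyme activity read by fluorescence intensity 0.75 h after compound addition. Loss of signal versus an acetonitrile negative control indicates inhibition. Primary screen used 10 uM in duplicate; actives were retested in concentration series.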

[9] = biological target: human CYP2B6, CYP2B6 (gene 1555) (UniProt P20813); experiment: NVS_ADME_hCYP2B6: NovaScreen (NVS) CYP450-related Enzyme Activity (ADME) Assay for human CYP2B6 (AID 2283101; active means hit-call score of the fitted dose curve at least 0.9, where 1 is the maximum)
human CYP2B6, CYP2B6 (gene 1555), sequence (P20813 whole entry, looked up): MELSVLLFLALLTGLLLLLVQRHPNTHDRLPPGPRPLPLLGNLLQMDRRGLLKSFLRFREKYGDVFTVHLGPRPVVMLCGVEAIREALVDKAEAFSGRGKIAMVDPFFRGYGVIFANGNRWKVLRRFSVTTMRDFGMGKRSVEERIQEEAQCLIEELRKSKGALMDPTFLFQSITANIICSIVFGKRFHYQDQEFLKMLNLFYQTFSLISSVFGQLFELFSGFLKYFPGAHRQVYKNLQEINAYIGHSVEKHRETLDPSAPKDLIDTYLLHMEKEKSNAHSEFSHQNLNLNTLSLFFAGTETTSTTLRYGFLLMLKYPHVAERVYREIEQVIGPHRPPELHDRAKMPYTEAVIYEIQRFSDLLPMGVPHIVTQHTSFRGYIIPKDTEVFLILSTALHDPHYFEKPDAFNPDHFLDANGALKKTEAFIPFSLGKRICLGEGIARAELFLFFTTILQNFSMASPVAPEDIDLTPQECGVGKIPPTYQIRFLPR
Outline: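 Recombinant human CYP2B6 with fluorogenic substrate, read by fluorescence intensity 1 h after dosing. Primary screen in duplicate at 10 uM, actives followed in concentration series; signal loss relative to acetonitrile control.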

[10] = biological target: human CYP1A2, CYP1A2 (gene 1544) (UniProt P05177); experiment: NVS_ADME_hCYP1A2: NovaScreen (NVS) CYP450-related Enzyme Activity (ADME) Assay for human CYP1A2 (AID 2283102; active means hit-call score of the fitted dose curve at least 0.9, where 1 is the maximum;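 further: potency for inhibition since loss of fluorescence marks reduced CYP1A2 activity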)
human CYP1A2, CYP1A2 (gene 1544), sequence (P05177 whole entry, looked up): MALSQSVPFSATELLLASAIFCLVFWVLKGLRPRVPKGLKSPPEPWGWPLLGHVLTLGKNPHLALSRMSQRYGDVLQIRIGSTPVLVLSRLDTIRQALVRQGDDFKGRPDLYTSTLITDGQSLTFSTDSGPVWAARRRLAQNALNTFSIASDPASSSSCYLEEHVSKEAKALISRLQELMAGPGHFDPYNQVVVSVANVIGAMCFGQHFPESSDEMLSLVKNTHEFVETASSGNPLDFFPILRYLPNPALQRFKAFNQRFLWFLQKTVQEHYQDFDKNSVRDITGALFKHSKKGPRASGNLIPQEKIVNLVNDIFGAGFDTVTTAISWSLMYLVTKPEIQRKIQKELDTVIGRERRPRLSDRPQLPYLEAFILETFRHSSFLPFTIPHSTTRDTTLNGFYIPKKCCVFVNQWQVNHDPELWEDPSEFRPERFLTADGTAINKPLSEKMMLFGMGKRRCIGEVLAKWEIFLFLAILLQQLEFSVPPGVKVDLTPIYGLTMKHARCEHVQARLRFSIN
Outline: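 Fluorescence-intensity enzyme activity read-out, taken 0.5 h post-dosing, using insect-cell-derived recombinant CYP1A2 and specific fluorescent substrate. Acetonitrile served as negative control/baseline. Single-concentration duplicate screen at 10 uM, then concentration-response follow-up.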

[11] = biological target: human CYP1A1, CYP1A1 (gene 1543) (UniProt P04798); experiment: NVS_ADME_hCYP1A1: NovaScreen (NVS) CYP450-related Enzyme Activity (ADME) Assay for human CYP1A1 (AID 2283100; active means hit-call score of the fitted dose curve at least 0.9, where 1 is the maximum)
human CYP1A1, CYP1A1 (gene 1543), sequence (P04798 whole entry, looked up): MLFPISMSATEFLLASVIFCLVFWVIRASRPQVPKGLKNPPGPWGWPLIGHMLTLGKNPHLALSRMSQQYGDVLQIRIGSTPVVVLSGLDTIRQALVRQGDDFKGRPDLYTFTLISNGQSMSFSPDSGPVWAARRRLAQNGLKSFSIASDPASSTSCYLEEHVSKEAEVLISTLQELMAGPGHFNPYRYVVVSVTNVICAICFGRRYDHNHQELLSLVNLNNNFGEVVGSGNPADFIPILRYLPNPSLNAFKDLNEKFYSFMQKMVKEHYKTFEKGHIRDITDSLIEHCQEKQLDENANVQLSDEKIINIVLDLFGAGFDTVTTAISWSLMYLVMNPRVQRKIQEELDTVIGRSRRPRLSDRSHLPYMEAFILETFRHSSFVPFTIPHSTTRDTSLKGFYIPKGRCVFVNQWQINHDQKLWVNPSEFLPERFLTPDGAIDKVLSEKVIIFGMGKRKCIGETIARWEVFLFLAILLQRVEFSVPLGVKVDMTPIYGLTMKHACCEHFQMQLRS
Outline: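 Read-out: fluorescence intensity from enzymatic turnover of substrate by recombinant CYP1A1, loss of signal indicating inhibition. Incubation 1 h post-dose. Primary single-point 10 uM in duplicate; actives rerun singly with top concentration 20 uM.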

[12] = biological target: human CYP2D6, CYP2D6 (gene 1565) (UniProt P10635); experiment: NVS_ADME_hCYP2D6: NovaScreen (NVS) CYP450-related Enzyme Activity (ADME) Assay for human CYP2D6 (AID 2283107; active means hit-call score of the fitted dose curve at least 0.9, where 1 is the maximum)
human CYP2D6, CYP2D6 (gene 1565), sequence (P10635 whole entry, looked up): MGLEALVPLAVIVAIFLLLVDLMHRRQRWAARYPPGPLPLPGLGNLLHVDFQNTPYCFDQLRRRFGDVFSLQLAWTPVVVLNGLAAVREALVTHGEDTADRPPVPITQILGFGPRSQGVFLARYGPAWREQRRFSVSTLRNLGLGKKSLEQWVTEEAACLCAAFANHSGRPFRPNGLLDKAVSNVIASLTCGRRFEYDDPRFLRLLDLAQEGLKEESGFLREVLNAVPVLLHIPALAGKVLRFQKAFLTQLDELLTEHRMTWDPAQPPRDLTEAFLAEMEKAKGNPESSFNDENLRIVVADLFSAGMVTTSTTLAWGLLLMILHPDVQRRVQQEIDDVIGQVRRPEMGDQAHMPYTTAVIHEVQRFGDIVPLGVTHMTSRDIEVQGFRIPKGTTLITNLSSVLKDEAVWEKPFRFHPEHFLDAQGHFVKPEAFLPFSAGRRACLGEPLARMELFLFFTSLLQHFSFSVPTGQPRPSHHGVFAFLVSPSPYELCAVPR
Outline: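 Fluorescence intensity read 1 h post-dosing; insect-cell-expressed recombinant protein with fluorogenic substrate, no cells. Activity is scored as signal loss relative to acetonitrile baseline, first at a single 10 uM concentration in duplicate, then as concentration series for confirmed actives.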

Measured: AC50

E-selectin (Homo sapiens), sequence (P16581 whole entry, looked up): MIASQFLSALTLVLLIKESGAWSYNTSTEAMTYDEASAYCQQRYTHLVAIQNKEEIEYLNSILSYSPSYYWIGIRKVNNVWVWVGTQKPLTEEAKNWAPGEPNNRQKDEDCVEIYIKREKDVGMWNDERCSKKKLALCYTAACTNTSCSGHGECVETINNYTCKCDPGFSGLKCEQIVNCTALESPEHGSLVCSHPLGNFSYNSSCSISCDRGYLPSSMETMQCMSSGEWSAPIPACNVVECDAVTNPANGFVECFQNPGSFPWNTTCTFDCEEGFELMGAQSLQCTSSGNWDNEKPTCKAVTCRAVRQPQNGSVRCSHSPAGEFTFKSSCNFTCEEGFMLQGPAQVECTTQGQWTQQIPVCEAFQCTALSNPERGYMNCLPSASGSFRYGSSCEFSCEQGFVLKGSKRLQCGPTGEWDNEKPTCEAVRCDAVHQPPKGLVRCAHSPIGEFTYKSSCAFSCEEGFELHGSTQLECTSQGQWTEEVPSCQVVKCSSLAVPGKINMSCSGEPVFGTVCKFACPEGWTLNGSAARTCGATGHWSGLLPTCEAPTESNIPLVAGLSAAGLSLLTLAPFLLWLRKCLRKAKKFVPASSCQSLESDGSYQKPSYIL

CCCCCCCCCC(=O)O
inactive: [1] | [2] | [3] | [4] | [5] | [6]

O=C(O)Cn1c(=O)n(Cc2ccc(Br)cc2F)c(=O)c2ccc(Cl)cc21
inactive: [1] | [2] | [3] | [4] | [5] | [6]

O=C(O)c1ccccc1-n1cc(C(=O)O)c(=O)c2cc(Nc3c(F)cc(F)cc3Cl)c(Cl)cc21
inactive: [1] | [2] | [3] | [4] | [5] | [6]

O=CCCCC=O
inactive: [2] | [4] | [6]
active: [1] 30.3 µM | [3] 20.6 µM | [5] 32.8 µM

Cc1cc2c(cc1C(F)(F)F)N(C(=O)Nc1ccc(Oc3cccnc3C)nc1)CC2
inactive: [1] | [2] | [3] | [4] | [5] | [6]

Cc1cn([C@H]2C[C@H](N=[N+]=[N-])[C@@H](CO)O2)c(=O)[nH]c1=O
inactive: [1] | [2] | [3] | [4] | [5] | [6]

O=C(Nc1ccc(Cl)cc1)Nc1ccc(Cl)c(Cl)c1
active: [1] 2.6 µM | [2] 2.11 µM | [3] 2.72 µM | [4] 2.29 µM | [5] 1.79 µM | [6] 2.28 µM | [7] 10 µM

CCCOC(=O)c1cc(O)c(O)c(O)c1
inactive: [2] | [3] | [4] | [6] | [8] | [7]
active: [1] 14.3 µM | [5] 17 µM

CC(C)(c1cc(Br)c(O)c(Br)c1)c1cc(Br)c(O)c(Br)c1
active: [1] 22.1 µM | [2] 36.1 µM | [3] 33.3 µM | [4] 30.4 µM | [5] 25.4 µM | [6] 29.4 µM | [8] 2.93 µM

CCCCCc1ccc(N)cc1
inactive: [1] | [2] | [3] | [4] | [5] | [6]

OC12N=C(c3ccccc3)SC1Cc1cc(Cl)ccc12 (stereo unspecified)
inactive: [1] | [2] | [4] | [6]
active: [3] 28.6 µM | [5] 25.4 µM | [9] 3.9 µM | [10] 0.814 µM | [7] 0.245 µM

Cc1ncc(CO)c(CO)c1O
inactive: [1] | [2] | [3] | [4] | [5] | [6]

c1ccc2n[nH]nc2c1
inactive: [1] | [2] | [3] | [4] | [5] | [6]

Clc1cc(Cl)c2c(c1)N=C1CCCCCN1C2
active: [11] 0.764 µM | [10] 2.34 µM | [12] 2.71 µM
not listed: [7] | [8] | [9]
inactive: all other assays above

CN1C(=O)CC[C@H]1c1cccnc1
inactive: [1] | [2] | [3] | [4] | [5] | [6]

O=C1O[C@H]([C@@H](O)CO)C(O)=C1O
inactive: [2] | [3] | [4] | [5] | [6]

COc1cccc([C@H](O)C2CCN(CCc3ccc(F)cc3)CC2)c1OC
inactive: [1] | [2] | [3] | [4] | [5] | [6]
active: [12] 5.29 µM

CCO[Si](CCCNC(N)=O)(OCC)OCC
inactive: [1] | [2] | [3] | [4] | [5] | [6]

Cc1oc2c(NC(=O)c3c(Cl)cccc3Cl)cccc2c1C(C)(C)O
inactive: [2] | [4]
active: [1] 7.6 µM | [3] 14.2 µM | [5] 20.6 µM | [6] 25.3 µM | [11] 2.39 µM

Cc1occc1C(=O)Nc1ccc(C(=O)N2CCC(F)(F)/C(=C\C(=O)N3CCC(N4CCCCC4)CC3)c3ccccc32)cc1
inactive: [1] | [3] | [4] | [5] | [6]
active: [12] 1.77 µM
